# About 18,000 (5.8%) of roughly 310,000 compounds were called active. Where a call stands in place of a potency, no number is given. About 22% were inconclusive and are not listed. Calls follow the shape of the dose curve; as a rule, active = well fitted inhibition curve with a large enough effect; inconclusive = small, poorly fitted or top-dose-only effect, or another doubt; inactive = no such curve, though single readings can be large or run the other way. Many of the other results were omitted from the sample, so actives are more common in it than they were.
# Test: Primary qHTS for delayed death inhibitors of the malarial parasite plastid, 48 hour incubation
# Conditions: P. falciparum luciferase growth in erythrocytes; series mostly up to 28.7 µM
# How it was run: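 Here the parasites carry a stable luciferase gene and grow inside erythrocytes in Albumax-based RPMI medium with compound for one erythrocytic cycle. Activity is scored as loss of luminescent signal.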
# Potency is read from the fitted curve at half-maximal effect.
Structure (SMILES),Potency,"activity change, negative = inhibition"
Cc1ccc(NS(=O)(=O)c2ccc(F)cc2)nc1,inactive,
O=C(CSc1nc2nccnc2c(=O)n1Cc1cccs1)Nc1ccccc1F,10.4 µM (active),
COc1ccc(NC(=O)[C@H](NC(=O)[C@@H]2Cc3ccccc3CN2)c2ccccc2)cc1,inactive,
COc1ccc(NC(=S)NC2CCS(=O)(=O)C2)cc1 (centres undefined),inactive,
Cn1c(CNC(=O)c2ccco2)nnc1SCC(=O)N1CCN(c2ccccc2)CC1,inactive,
Cc1n[nH]c(=O)n1-c1ccc(Oc2ccccc2)cc1,inactive,
CCC(=O)c1ccc(OCC(=O)Nc2ccc3nc(C)sc3c2)cc1,inactive,
CC1CC(C)(C)NC(=S)N1CCC(=O)N1CCN(Cc2ccccc2)CC1 (centres undefined),inactive,
CC(C)c1ccc(S(=O)(=O)N2CCC3(CC2)OCCO3)cc1,inactive,
CCN(C(=O)CSc1ncnc2c1cnn2-c1ccccc1)C1CCS(=O)(=O)C1 (centres undefined),inactive,
COc1ccc(C(c2nnnn2Cc2cccs2)N2CCN(c3ccccc3)CC2)cc1OC (centres undefined),14.7 µM (active),
Cc1onc(-c2c(F)cccc2Cl)c1C(=O)N(C)CC(=O)Nc1cccc(F)c1,inactive,
COc1ccc(N2C(=O)C(O)C2c2ccc(C)cc2)cc1 (centres undefined),inactive,
O=C(c1ccc(-n2cnnn2)cc1)N1CCN(C(c2ccccc2)c2ccccc2)CC1,2.62 µM (active),
COc1ccc(N2CCN(C(c3cc4ccc(C)cc4[nH]c3=O)c3nnnn3C3CCCC3)CC2)cc1 (centres undefined),1.85 µM (active),
CCCCC(=O)Nc1c2c(nn1-c1ccc([N+](=O)[O-])cc1)CS(=O)(=O)C2,inactive,
CCOc1ccc(S(=O)(=O)Nc2ccc(C(=O)NCCCN3CCCC3=O)cc2)cc1,inactive,
CCc1c(C)nc(SCC(=O)NC2CCCC2)[nH]c1=O,inactive,
CC(=O)Nc1ccc(S(=O)(=O)NNC(=O)CCc2ccccc2)cc1,inactive,
O=C(NCc1ccco1)c1cc(-c2cccnc2)nc2ccc(Cl)cc12,10.4 µM (active),
Cc1noc(C)c1C(=O)NCCc1ccc(S(N)(=O)=O)cc1,inactive,
NC(=O)Cn1cc(/C=N\NS(=O)(=O)c2ccccc2)c2ccccc21,inactive,
O=c1[nH]c(N2CCN(Cc3ccc4c(c3)OCO4)CC2)nc2c1CCCC2,,11.4% [at 5.75 µM] (inactive)
CC(=O)Oc1ccccc1C1=NN(C(C)=O)C(c2ccccc2)C1 (centres undefined),inactive,
COc1ccc(CNCCCO)cc1OC,inactive,
CCOC(=O)c1c(CN(C)C)n(-c2ccccc2)c2cc(Br)c(O)cc12,1.17 µM (active),
NS(=O)(=O)c1ccc(CCNC(=O)COC(=O)COc2cccc(C(F)(F)F)c2)cc1,inactive,
O=S(=O)(Nc1ccccc1Cl)c1cccc2nsnc12,inactive,
CC1CCc2sc(C(=O)N/N=C/C3CCCCC3)cc2C1 (centres undefined),inactive,
